Test results reported in PubChem BioAssay AID2685 (National Center for Advancing Translational Sciences (NCATS), 2010).
About 2,100 (0.66%) of roughly 320,000 compounds were called active. Roughly 53% stayed inconclusive and do not appear here. This is one part of a sample in which actives are shown more often than they occur. Calls follow the shape of the dose curve; as a rule, active = well fitted inhibition curve with a large enough effect in the signal ratio, with a control signal flat (not every such curve was filed as active); inconclusive = small, poorly fitted or top-dose-only effect, or effect the other way, or a change in a side signal; inactive = flat fitted curve, though single readings scatter; the % refers to the signal ratio.

Test: qHTS Assay for Lipid Storage Modulators in Drosophila S3 Cells;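 as to cell number change: cells counted by Cell Tracker Red CMTPX staining in the red channel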; as to lipid storage change, negative = inhibition: % is scaled to controls: 0 for no effect and ±100 for the full control effect
Conditions: BODIPY lipid droplet fluorescence, 18-24 h, cells fed with added oleic acid; cell number change: measured here: cell count max response; series mostly up to 46.1 µM; lipid storage change, negative = inhibition: at the top concentration
Outline: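 Laser-scanning cytometry quantifies lipid droplet accumulation (500–530 nm total intensity; droplet/cell object ratio) in oleic acid-fed (400 uM added) Drosophila S3 cells treated with a concentration series. 20 uM Triacsin C defined 100% inhibition.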
Potency is read from the fitted curve at half-maximal effect.

For `CCOC(=O)CNC(=O)CSc1ncnc2c1cnn2-c1ccc(C)cc1`, which “lipid storage change, negative = inhibition” value is on record?
Its value is 11.5% (inactive).

And the cell number change?
The cell number change was -17%.

For `CCSc1nc2c(c(=O)[nH]c(=O)n2C)n1CC(O)COc1ccccc1` (configuration not stated), which “outcome” value is on record?
Its value is “inactive”.

For `N#C/C(=C\c1ccccc1)C(=O)NC1CC1`, which “lipid storage change, negative = inhibition” value is on record?
The value was 20% (inactive).

For `Fc1ccc(NC(=S)N2CCc3ccccc32)cc1`, which Potency is on record?
Its Potency is 16.4 µM (active).

And the cell number change?
Its cell number change is -10.9%.

With `CSc1ccc(Cl)c(C(=O)N2CCOc3ccccc32)c1` as the molecule, how does the “lipid storage change, negative = inhibition” value read?
Its value is 3.65% (inactive).

And the cell number change?
Its cell number change is -26.8%.

Which “lipid storage change, negative = inhibition” value does the source give for `O=C(O)CCCN=C1NC2(CCCC2)Cc2ccccc21` here?
The value was 6.16% (inactive).

And the cell number change?
Its cell number change is 11.6%.

Which Potency does the source give for `Fc1cccc(CCN2CCNC[C@H]2Cc2cccc3ccccc23)c1` here?
The Potency was 14.6 µM (active).

Which results are given for `CC(C)(C)n1nc2c(c1NC(=O)c1ccco1)CS(=O)C2` (configuration not stated)?
Potency: 29.1 µM (active); cell number change: -3.33%

Which “outcome” value does the source give for `O=C(CN1C(=O)COc2ccccc21)Nc1ccc2c(c1)OCCO2` here?
Its value is “inactive”.

What about the cell number change of the same molecule?
Its cell number change is 3.43%.

What does the source list for `Cc1cc(C)nc(SCc2cn3c(C)cccc3n2)n1`?
lipid storage change, negative = inhibition: 22.7% (inactive); cell number change: 13.2%

With `COc1ccccc1-n1c(SCC(=O)Nc2nnc(C)s2)nc2c(c1=O)SCC2` as the molecule, how does the “lipid storage change, negative = inhibition” value read?
Its value is 0.949% (inactive).

What about the cell number change of the same molecule?
Its cell number change is 4.2%.

With `Cc1ccc2nc(SC(C)C(=O)N3CCCC3)[nH]c2c1` (configuration not stated) as the molecule, how does the “lipid storage change, negative = inhibition” value read?
Its value is 8.55% (inactive).

And the cell number change?
The cell number change was 17.4%.

Which “lipid storage change, negative = inhibition” value does the source give for `C=CCn1c(O)c(C=Nc2ccc(Cc3ccncc3)cc2)c(=O)[nH]c1=S` here?
Its value is 11.8% (inactive).

And the cell number change?
The cell number change was 1.96%.

With `O=S(=O)(c1ccccc1)c1nc(-c2ccccc2)oc1N1CCCC1` as the molecule, how does the “outcome” value read?
Its value is “inactive”.

Which “lipid storage change, negative = inhibition” value does the source give for `C=C(C)CSc1nnc([C@@H]2CCCN2C(=O)OC(C)(C)C)o1` here?
Its value is 3.39% (inactive).

And the cell number change?
The cell number change was 9.31%.

For `CC(=O)Nc1cc(C(F)(F)F)ccc1N1CCOCC1`, which “lipid storage change, negative = inhibition” value is on record?
Its value is 1.01% (inactive).

And the cell number change?
Its cell number change is 3.32%.

What does the source list for `Cc1ccc(S(=O)(=O)NN2C(=O)c3ccccc3NC2c2ccccc2)cc1` (configuration not stated)?
lipid storage change, negative = inhibition: 0.893% (inactive); cell number change: 14.4%

What does the source list for `O=C(CSC1=NS(=O)(=O)c2cc(Cl)ccc2N1)Nc1ccccc1F`?
lipid storage change, negative = inhibition: 1.27% (inactive); cell number change: 0.0379%

With `CCOC(=O)C1CCN(Cc2ccc(OC)c(OCc3ccccc3)c2)CC1` as the molecule, how does the “lipid storage change, negative = inhibition” value read?
Its value is -14.2% (inactive).

And the cell number change?
The cell number change was -8.13%.

With `COc1ccccc1NC(=S)NCc1ccc(Cl)cc1` as the molecule, how does the “lipid storage change, negative = inhibition” value read?
Its value is 12.7% (inactive).

And the cell number change?
Its cell number change is 8.81%.

What does the source list for `COCC(=O)Nc1ccc(S(=O)(=O)Nc2cc(C)nc(C)n2)cc1`?
Potency: 32.6 µM (active); cell number change: -33.4%

With `C/C=C\C=C\C(=O)Nc1cccc(C2=NOC3(C2)C[C@H](C(N)=O)N(C(=O)c2ccccc2C(=O)c2ccccc2)C3)c1` (some centres not stated) as the molecule, how does the “lipid storage change, negative = inhibition” value read?
Its value is 8.24% (inactive).

What about the cell number change of the same molecule?
Its cell number change is 1.47%.

Which “lipid storage change, negative = inhibition” value does the source give for `COc1ccc(C(=O)O)cc1S(=O)(=O)Nc1cc(Cl)ccc1N1CCOCC1` here?
The value was -0.213% (inactive).

What about the cell number change of the same molecule?
Its cell number change is 11.4%.

With `CC(C)NC(=O)c1cc(-n2cnnc2)ccc1Cl` as the molecule, how does the Potency read?
The Potency was 25.9 µM (active).

What about the cell number change of the same molecule?
Its cell number change is -14.2%.

With `Cc1cc(C)cc(NC(=O)c2sc3nc4n(c(=O)c3c2C)CCC4)c1` as the molecule, how does the Potency read?
Its Potency is 18.4 µM (active).

What about the cell number change of the same molecule?
The cell number change was -23.1%.

What does the source list for `COc1cccc(/C=N/N(C)C2=NS(=O)(=O)c3ccccc32)c1O`?
lipid storage change, negative = inhibition: 1.01% (inactive); cell number change: 12.6%

For `OC(COc1c(F)cc(Br)cc1F)CN1CCc2ccccc2C1` (configuration not stated), which “lipid storage change, negative = inhibition” value is on record?
The value was 12.2% (inactive).

What about the cell number change of the same molecule?
The cell number change was -1.04%.

What does the source list for `Cc1ccc(-n2c(C)cc(/C=N/NC(=O)c3ccncc3)c2C)c(C)c1`?
Potency: 18.4 µM (active); cell number change: -26.9%

With `O=c1c(Cl)c(NCc2ccc(F)cc2Cl)cnn1C12CC3CC(CC(C3)C1)C2` as the molecule, how does the “lipid storage change, negative = inhibition” value read?
Its value is 1.12% (inactive).

What about the cell number change of the same molecule?
Its cell number change is -5.4%.

With `Nc1oc2ccccc2c(=O)c1-c1ccc2c(c1)OCO2` as the molecule, how does the “lipid storage change, negative = inhibition” value read?
The value was 6.55% (inactive).

And the cell number change?
The cell number change was 5.77%.

For `COC(=O)c1c(NC(=O)c2ccoc2C)sc(C)c1C`, which “lipid storage change, negative = inhibition” value is on record?
Its value is 28.5% (inactive).

And the cell number change?
Its cell number change is 20.9%.

With `COc1ccc(CN2C(=O)c3cccnc3C2=O)cc1S(=O)(=O)NC1CCCCC1C` (configuration not stated) as the molecule, how does the “outcome” value read?
The value was “inactive”.

What about the cell number change of the same molecule?
The cell number change was -3.23%.

What does the source list for `COc1ccc(NS(=O)(=O)c2ccc(C(=O)OC(C)C(=O)N3CCOCC3)cc2)cc1` (configuration not stated)?
lipid storage change, negative = inhibition: -17.5% (inactive); cell number change: -5.78%

Which “lipid storage change, negative = inhibition” value does the source give for `Cc1ccc(C(=O)N/N=C/c2ccc(-c3cccc(Cl)c3)o2)cn1` here?
The value was -1.13% (inactive).

What about the cell number change of the same molecule?
Its cell number change is 8.19%.

Which Potency does the source give for `Nc1nnnn1CC(=O)OCc1cccc(Br)c1` here?
The Potency was 2.06 µM (active).

And the cell number change?
Its cell number change is 4.89%.

Which Potency does the source give for `CCC(C)(C)NC(=O)C1CC(=O)N(CCc2ccc(F)cc2)C1` (configuration not stated) here?
The Potency was 23.1 µM (active).

What about the cell number change of the same molecule?
The cell number change was -4.05%.

Which results are given for `O=C(N/C(=C\c1ccccc1)C(=O)N1CCOCC1)c1ccco1`?
outcome: inactive; cell number change: 1.67%

With `COc1ccccc1C(CC(=O)Nc1ccc(C)c(C)c1)c1ccc(OC(C)C)cc1` (configuration not stated) as the molecule, how does the “lipid storage change, negative = inhibition” value read?
Its value is -0.923% (inactive).

And the cell number change?
The cell number change was 11.9%.

Which “lipid storage change, negative = inhibition” value does the source give for `COc1ccc(C(=O)Nc2cnc(NC(=O)c3cccs3)cc2C)cc1` here?
The value was 25.6% (inactive).

And the cell number change?
The cell number change was -9.21%.

With `COc1ccc(C(c2c(NC(=O)c3ccco3)sc(C)c2C)N2CCOCC2)cc1` (configuration not stated) as the molecule, how does the “outcome” value read?
The value was “inactive”.

Which “lipid storage change, negative = inhibition” value does the source give for `Cc1cccc(NC(=O)C2CCCN2C(=O)Oc2ccccc2)c1` (configuration not stated) here?
The value was -0.0768% (inactive).

What about the cell number change of the same molecule?
Its cell number change is -1.72%.

Which “outcome” value does the source give for `COc1ccc(-c2ccc(NS(=O)(=O)c3cc([N+](=O)[O-])c(C)c([N+](=O)[O-])c3)cc2)nn1` here?
Its value is “inactive”.

What about the cell number change of the same molecule?
Its cell number change is -13.5%.

What does the source list for `CCCCn1c(=O)[nH]c(=O)c2c1nc(-c1ccc(-c3ccccc3)cc1)n2C`?
Potency: 3.66 µM (active); cell number change: -2.7%

Which “outcome” value does the source give for `O=C(N[C@@H](Cc1ccccc1)C(=O)OCc1ccccc1)c1nc[nH]c1C(=O)NC(c1ccccc1)c1ccccc1` here?
The value was “inactive”.

And the cell number change?
Its cell number change is 11.4%.

Which “lipid storage change, negative = inhibition” value does the source give for `Cc1ccccc1CNC(=O)CCC(=O)N1CCOc2ccc(Cl)cc21` here?
The value was 6.67% (inactive).

And the cell number change?
The cell number change was 5.19%.

For `Cc1cc(Nc2ccc(Cl)cc2)nc(-c2ccccc2O)n1`, which “lipid storage change, negative = inhibition” value is on record?
The value was -7.33% (inactive).

What about the cell number change of the same molecule?
The cell number change was 25.5%.
